From PubChem BioAssay AID1159524 (National Center for Advancing Translational Sciences (NCATS), 2015)
Among all 410,000 compounds or so, about 5,100 (1.2%) were called active. Inconclusive results (about 8%) are left out. Calls follow the shape of the full dose curve; tested in HEK293T cells. Shown is part of a subset that was picked to be rich in actives. Entries that show only a call come without a potency.
Potency is read from the fitted curve at half-maximal effect.

Assay: High Throughput Screening for Foot and Mouth Disease Virus Antivirals; also: read-out not given here; nearly all actives have a fitted effect of over 45% in size
Details: FMDV antiviral cell-based qHTS; series mostly up to 57.9 µM
With `CCOC(=O)C(=Cc1ccccc1)C(=O)c1ccccc1` the Potency was 8.91 µM (active).
With `COc1ccc(CCNc2nc3ccc(C)cc3n3cnnc23)cc1OC` the Potency was “inactive”.
In the case of `COc1ncc2nc(-c3ccc(Cl)cc3)c(=O)n(C)c2n1`, the Potency is reported as “inactive”.
In the case of `O=C(Nc1c(-c2ccc(F)cc2)nc2ccccn12)c1cccc(F)c1`, the Potency is reported as “inactive”.
For `Cc1cnc(C)c(-c2cc(F)c3c(c2)CC(CNC(=O)c2cccc(Cn4cccn4)c2)O3)n1` (centres undefined), the Potency was “inactive”.
With `CC(C)CNC(=O)C1CCCN(S(=O)(=O)c2ccc(-n3cnnn3)cc2)C1` (centres undefined) the Potency was “inactive”.
With `CCOc1ccccc1NC(=O)C1=C(C)Nc2ncnn2C1c1ccc(NC(C)=O)cc1` (centres undefined) the Potency was “inactive”.
With `CC1CCN(S(=O)(=O)c2ccc3c(ccn3CCC(=O)NCc3ccc(N(C)C)cc3)c2)CC1` the Potency was “inactive”.
In the case of `Cc1sc2ncnc(SCC(=O)Nc3ccc(CN4CCCC4)cc3)c2c1C`, the Potency is reported as “inactive”.
In the case of `O=C(CCS(=O)(=O)c1ccc2c(c1)NC(=O)CO2)Nc1cccc(C(F)(F)F)c1`, the Potency is reported as “inactive”.
For `CN(Cc1ccco1)c1ncncc1-c1ccoc1`, the Potency was “inactive”.
With `C/C=C(\C)C(=O)O[C@H]1CC(C)=C2C(=O)C=C(C)C2[C@@H]2OC(=O)[C@@](C)(OC(=O)C=C(C)C)C21` (some centres undefined) the Potency was “inactive”.
For `CN1CCC2(CC1)CCN(S(=O)(=O)c1ccccc1)CC2`, the Potency was “inactive”.
For `COc1ccc(CC(=O)Nc2nnc3n2CCS3)cc1OC`, the Potency was “inactive”.
With `CC(=O)c1ccc(F)c(-c2cc(C)cc3c2OC(CNC(=O)Cc2c[nH]c4ccccc24)C3)c1` (centres undefined) the Potency was “inactive”.
For `CCOC(=O)CSc1nc2ccc(C)cc2n2cnnc12`, the Potency was “inactive”.
In the case of `COc1ccc2c(c1)c(=Cc1ccc(N(C)C)cc1)c1cc(-c3ccccc3)[n+](C)n12`, the Potency is reported as 14.1 µM (active).
For `CCOC(=O)N1CCN(C(=O)C2CCCN(c3ncnc4c3sc3cccc(F)c34)C2)CC1` (centres undefined), the Potency was “inactive”.
For `COc1cccc(C(=O)Nc2ccc(-c3cc(C(F)(F)F)nn3-c3ccccc3)cc2)c1`, the Potency was 12.6 µM (active).
With `COc1ccc(CCNC(=O)CCCCn2c(=O)c3ccccc3n(Cc3ccccc3)c2=O)cc1OC` the Potency was “inactive”.
In the case of `N#CCCN(C(=O)COC(=O)c1ccc2c(c1)OCCO2)c1ccccc1`, the Potency is reported as “inactive”.
For `Cc1ccc(C)c(OCC(=O)Nc2sc3c(c2C#N)CCCC3)c1C`, the Potency was “inactive”.
With `COc1cccc(Cn2c(=O)c(CCc3ccccc3)nc3cnc(N(C)C)nc32)c1` the Potency was “inactive”.
For `CCn1c2ccccc2c2nnc(SCC(=O)O)nc21`, the Potency was “inactive”.
With `NS(=O)(=O)c1ccc(CCNC(=O)c2ccc(Cl)c(S(=O)(=O)N3CCCCCC3)c2)cc1` the Potency was 14.1 µM (active).
In the case of `Cc1cc(N2C(=O)c3ccc(C(=O)NCc4ccccc4)cc3C2=O)no1`, the Potency is reported as “inactive”.
With `O=C(c1cn(CC2CCCN(Cc3cc4ccccc4s3)C2)nn1)N1CCCC1` (centres undefined) the Potency was “inactive”.
With `CCNc1ncc2ncc(=O)n(CCc3ccccc3)c2n1` the Potency was “inactive”.
For `CC(C)NC(=O)N1CC[C@@]2(CCCN(C(=O)c3ccco3)C2)C1`, the Potency was “inactive”.
In the case of `Cc1[nH]c(=O)c(C(=O)/C=C/c2ccccc2)c2c1CCCC2`, the Potency is reported as 12.6 µM (active).
For `CCn1c(CSc2nc(C)cc(C)n2)nnc1SCC(N)=O`, the Potency was “inactive”.
With `COc1ccc(CNC(=O)c2ccc(-c3cccnc3)c3ccoc23)cc1OC` the Potency was 22.4 µM (active).
In the case of `C=CS(=O)c1sc(Cl)c(N2CCOCC2)c1[N+](=O)[O-]` (centres undefined), the Potency is reported as 28.2 µM (active).
In the case of `O=C(NCCc1ccc(F)cc1)c1ccc(S(=O)(=O)N2CCCCC2)cc1`, the Potency is reported as “inactive”.
In the case of `CCOc1ccc(C(=O)c2cn(Cc3ccc(F)cc3)c3ccc(F)cc3c2=O)cc1`, the Potency is reported as “inactive”.
In the case of `O=C(Nc1cccc(F)c1)N1CC[C@@]2(CCCN(C(=O)Oc3ccccc3)C2)C1`, the Potency is reported as “inactive”.
In the case of `COc1cc2c(cc1O)C(SC)=NC(C)(C)C2`, the Potency is reported as 20 µM (active).
For `Cc1nc(-c2ccccc2)cn2c1nc1ccccc12`, the Potency was “inactive”.
For `Cn1c(=O)c([N+](=O)[O-])c(Oc2ccccc2)c2ccccc21`, the Potency was 28.2 µM (active).
In the case of `CC(C)c1cnc(NC(=O)Cc2ccccc2)s1`, the Potency is reported as “inactive”.
In the case of `O=C(CC(c1cccs1)N1Cc2ccccc2C1=O)Nc1ccc(F)cc1F` (centres undefined), the Potency is reported as “inactive”.
In the case of `CCC(C)[C@@H](N)C(=O)O` (some centres undefined), the Potency is reported as “inactive”.
For `N[C@H](C(=O)O)c1ccc(C(=O)O)c(O)c1`, the Potency was “inactive”.
With `O=C(c1cnccn1)N1CCC2(CCN(Cc3cc(C(F)(F)F)cc(C(F)(F)F)c3)CC2)CC1` the Potency was “inactive”.
For `COc1cc(C2c3c(oc4ccccc4c3=O)C(=O)N2c2nc(C)c(C)s2)ccc1O` (centres undefined), the Potency was “inactive”.
With `CC(=O)Nc1ccc(C(=O)NNC(=O)CCCCC(=O)NNC(=O)c2ccc(NC(C)=O)cc2)cc1` the Potency was “inactive”.
For `COc1ccc(CS(=O)/C(Cl)=C(/Cl)C(=O)Nc2ccc(OC)nc2)cc1` (centres undefined), the Potency was 5.62 µM (active).
With `COc1cccc(NC(=O)N2CCN(C(=O)c3nsc4ccccc34)CC2)c1` the Potency was “inactive”.
In the case of `C/C(CCc1ccccc1)=N\NC(=O)c1ccc(CN2CCOCC2)cc1`, the Potency is reported as “inactive”.
In the case of `Cc1nc2cnc(N3CCN(C)CC3)nc2n(CCC#N)c1=O`, the Potency is reported as “inactive”.
With `CCC1CN(CCNC(=O)c2ccsc2)Cc2cc(OC)ccc2O1` (centres undefined) the Potency was “inactive”.
For `O=C(O)CCn1cc(C=C2C(=O)NC(=S)NC2=O)c(-c2cccc(Br)c2)n1`, the Potency was “inactive”.
In the case of `CCN(CCCNC(=O)CSc1cc(=O)n(C)c2cc(Cl)ccc12)c1cccc(C)c1`, the Potency is reported as “inactive”.
For `C/C(=N\NC(=O)c1ccccc1F)c1ccccn1`, the Potency was 12.6 µM (active).
With `CCCn1ccc2c(OCC(=O)NCc3ccc(F)cc3)cccc2c1=O` the Potency was “inactive”.
For `CCc1ccc(C(=O)NNC(=O)C2CCN(c3ncnc4sc(C)c(C)c34)CC2)cc1`, the Potency was 31.6 µM (active).
With `Cc1cccc(N2CCN(C(=O)c3cnc(N4CCCC4)nc3C)CC2)c1C` the Potency was “inactive”.
For `CCOc1ccc(CNC(=O)c2ccc3nc(CC)c(CC)nc3c2)cc1OC`, the Potency was “inactive”.
In the case of `Cc1ccc(C(=O)Nc2nc(-c3ccccc3)ns2)cc1`, the Potency is reported as “inactive”.
With `O=C(CCc1nc(CN2CCN(S(=O)(=O)c3ccc(Br)cc3)CC2)no1)N1CCCCC1` the Potency was “inactive”.
In the case of `N#C/C(=C\c1ccccc1F)c1nc2ccccc2c(=O)[nH]1`, the Potency is reported as “inactive”.
In the case of `Cc1ccc(NC(=O)COc2coc(CN3CCc4ccccc4C3)cc2=O)cc1Cl`, the Potency is reported as “inactive”.
With `c1ccc(Cc2nn3c(Cn4cnc5ccccc54)nnc3s2)cc1` the Potency was 14.1 µM (active).
In the case of `CC(C)[C@H](CO)Nc1nc(Nc2cc(N)cc(Cl)c2)c2ncn(C(C)C)c2n1`, the Potency is reported as “inactive”.
With `Oc1c(C(c2ccc(F)cc2)N2CCN(Cc3ccccc3)CC2)sc2nc(-c3ccco3)nn12` (centres undefined) the Potency was “inactive”.
In the case of `NCCCCCC(=O)N/N=C/c1ccc2nccnc2c1`, the Potency is reported as “inactive”.
For `O=c1c(NCc2cccs2)nccn1-c1ccccc1`, the Potency was “inactive”.
In the case of `COc1ccc(CCNC(=O)c2c3c(nc4ccccc24)C(=O)N(C2CCCCC2)C3)cc1OC`, the Potency is reported as “inactive”.
With `O=C(c1cccc(C(=O)N2CCN(c3ccc(F)cc3)CC2)c1)N1CCN(c2ccc(F)cc2)CC1` the Potency was 39.8 µM (active).
With `C#CCCCCCCCCCCCCCCCC(=O)O` the Potency was “inactive”.
With `CCNC(=O)Cn1nc(C)n2c(cc3c(OC)cccc32)c1=O` the Potency was “inactive”.
For `O=C(CSc1nc2cc3c(cc2c(=O)n1CCC1=CCCCC1)OCO3)NCc1ccco1`, the Potency was “inactive”.
In the case of `CCCCCCCCCCCC(=O)O[C@H](CC(=O)O)C[N+](C)(C)C`, the Potency is reported as “inactive”.
For `O=C1/C(=C\c2ccc([N+](=O)[O-])cc2)CS(=O)(=O)C/C1=C/c1ccc([N+](=O)[O-])cc1`, the Potency was 2.24 µM (active).
For `Cc1ccc(SCC(=O)Nc2ccc3oc(-c4ccccc4F)nc3c2)cc1`, the Potency was “inactive”.
For `O=C(O)CCn1cc(/C=C/C(=O)c2ccc(Cl)cc2)c(-c2cccc(Br)c2)n1`, the Potency was 25.1 µM (active).
In the case of `CCOc1cccc2sc(N3CCN(C(=O)C4CC4)CC3)nc12`, the Potency is reported as “inactive”.
For `O=C(Nc1ccccc1Cl)/C(Cl)=C(\Cl)S(=O)c1ccccc1` (centres undefined), the Potency was 7.08 µM (active).
With `CCN(CC)S(=O)(=O)c1ccc2c(c1)N(CC(=O)NCC(C)c1ccccc1)C(=O)CO2` (centres undefined) the Potency was “inactive”.
In the case of `Cc1ccnc(SCCn2c(Br)nc3c2c(=O)[nH]c(=O)n3C)n1`, the Potency is reported as “inactive”.
For `Cn1cc(-c2nc3cnc(N4CCNCC4)nc3n(CCc3ccccc3)c2=O)c2ccccc21`, the Potency was “inactive”.
In the case of `CC(=O)Nc1ccc(C(=O)Nc2nc(-c3cc(C)n(Cc4ccccc4)c3C)cs2)cc1`, the Potency is reported as 22.4 µM (active).
For `COc1ccc(C(=O)/C=C/Nc2ccccn2)cc1`, the Potency was 8.91 µM (active).
With `CC(OC(=O)CN1C(=O)C2CCCCC2C1=O)C(=O)Nc1ncc(Cl)cc1Cl` (centres undefined) the Potency was “inactive”.
With `COc1ccc(-c2cc(-c3ccccc3)nc3c2COc2ccc(Cl)cc2-3)cc1` the Potency was “inactive”.
For `Cn1cccc1C(=O)N1CCC[C@@]2(CCN(Cc3nccs3)C2)C1`, the Potency was “inactive”.
With `CCOC(=O)c1ccc(NC(=O)c2nc(SCc3ccc(F)cc3)ncc2Cl)cc1` the Potency was “inactive”.
In the case of `COc1cc(/C=C/C2=CC(C)(C)NC(=S)N2)cc(OC)c1OC`, the Potency is reported as “inactive”.
In the case of `COCCn1c(CN2CCC(Cc3ccccc3)CC2)nc2c1c(=O)n(C)c(=O)n2C`, the Potency is reported as 15.8 µM (active).
For `COc1ccc2[nH]cc(CCNc3cc(-c4ccccc4CN(C)C)ncn3)c2c1`, the Potency was “inactive”.
With `CC(=O)Nc1cc(C(=O)NCc2ccc(F)cc2Cl)ccc1Sc1ccc(Cl)cc1` the Potency was “inactive”.
For `CO[C@H]1C=CO[C@@]2(C)Oc3c(C)c(O)c4c(O)c(c(/C=N/N5CCN(C)CC5)c(O)c4c3C2=O)NC(=O)/C(C)=C\C=C[C@H](C)[C@H](O)[C@@H](C)[C@@H](O)[C@@H](C)[C@H](OC(C)=O)[C@@H]1C`, the Potency was “inactive”.
In the case of `CC1=Nc2cc(C(=O)N3CCC(C)CC3)ccc2Sc2ccc(Cl)cc21`, the Potency is reported as “inactive”.
With `COc1cc(C(=O)Nc2cc(C(F)(F)F)ccc2N2CCOCC2)ccc1O` the Potency was “inactive”.
In the case of `CN1[C@@H]2CC[C@H]1CC(OC(=O)c1cc(Cl)cc(Cl)c1)C2` (some centres undefined), the Potency is reported as “inactive”.
In the case of `COc1cc(/C=C/C(=O)N2CCc3ccccc3C2)cc(OC)c1OC`, the Potency is reported as “inactive”.
For `COc1ccc(C2CC(=O)N(Cc3ccccc3C)c3c2c(C)nn3-c2nc(C)cc(C)n2)c(OC)c1` (centres undefined), the Potency was “inactive”.
With `CC(=O)c1ccc(NC(=O)c2nc3nc(C)cc(C(F)F)n3n2)cc1` the Potency was “inactive”.
With `CC(=O)N1CCC2(CC1)CCN(c1ccncc1)CC2` the Potency was “inactive”.
With `C=CCN1CCC2(C)c3cc(O)ccc3CC1[C@@H]2C` (some centres undefined) the Potency was “inactive”.
With `O=S(=O)(c1ccccc1)N1CCC2(CC1)CN(Cc1nccs1)C2` the Potency was “inactive”.
In the case of `Cc1c(NC(=O)C(C)(C)C)cccc1-c1nc2ccccc2s1`, the Potency is reported as “inactive”.
With `O=C(Nc1ccccc1)N[C@H]1C[C@H](C(=O)O)Nc2cc(Cl)cc(Cl)c21` the Potency was “inactive”.
For `CCOC(=O)c1c(NC(=O)COc2cc(C)ccc2C(C)C)sc(C)c1C`, the Potency was “inactive”.
